Source: PubChem BioAssay AID1159580 (chemical genetic matrix, 2015)
“And” between values parts separate entries of the source, which are not always exact repeats. Identical values can stand only once. Hit rate of the full screen: of about 5,500 compounds, about 2,000 (36%) were called active. Inconclusive results (about 18%) are left out. No stated cut-off is given here; in the data, active means normalized growth mostly below about 0.91 (no sharp cut-off); inconclusive means no clear call, values can overlap the other calls; inactive means mostly above about 0.92. Some of the results follow.

Test: chemical genetic growth profiling, strain panel (AID 1159580);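 further: tested at 20 µM; growth read once vehicle control cultures reached saturation at 30 °C; 1 = growth at the plate median or of vehicle wells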
Conditions: S. cerevisiae deletion strains, growth OD

Measured: normalized growth

COc1cc2c(cc1OC)C1(O)C(=O)c3ccc(O)c(C(=O)O)c3OC1CO2 (configuration not stated)
inactive: locus YAL021C, strain ccr4, stronger effect = lower value 1 | locus YAL026C, strain drs2, stronger effect = lower value 0.988 | locus YAL030W, strain snc1, stronger effect = lower value 1 | locus YBL061C, strain skt5, stronger effect = lower value 0.995 | locus YBR009C, strain hhf1, stronger effect = lower value 0.998 | locus YBR021W, strain FUR4, stronger effect = lower value 1.06 | locus YBR023C, strain chs3, stronger effect = lower value 1.01 | locus YBR171W, strain sec66, stronger effect = lower value 0.996 | locus YBR229C, strain ROT2, stronger effect = lower value 1.01 | locus YBR231C, strain swc5, stronger effect = lower value 1.01 | locus YBR279W, strain paf1, stronger effect = lower value 0.985 | locus YCL011C, strain gbp2, stronger effect = lower value 0.991 | locus YCL016C, strain dcc1, stronger effect = lower value 0.98 | locus YCL029C, strain bik1, stronger effect = lower value 0.985 | locus YCL069W, strain vba3, stronger effect = lower value 1 | locus YCR088W, strain abp1, stronger effect = lower value 0.996 | locus YDL005C, strain med2, stronger effect = lower value 1.01 | locus YDL035C, strain GPR1, stronger effect = lower value 1.05 | locus YDL040C, strain nat1, stronger effect = lower value 0.998 | locus YDL074C, strain BRE1, stronger effect = lower value 1.05 | locus YDL101C, strain DUN1, stronger effect = lower value 0.991 | locus YDL185W, strain tfp1, stronger effect = lower value 0.954 | locus YDL192W, strain arf1, stronger effect = lower value 1.02 | locus YDR001C, strain nth1, stronger effect = lower value 0.987 | locus YDR069C, strain doa4, stronger effect = lower value 0.991 | locus YDR101C, strain arx1, stronger effect = lower value 1.05 | locus YDR137W, strain rgp1, stronger effect = lower value 0.973 | locus YDR159W, strain sac3, stronger effect = lower value 1 | locus YDR162C, strain NBP2, stronger effect = lower value 0.993 | locus YDR195W, strain ref2 0.955 | locus YDR297W, strain sur2, stronger effect = lower value 1 | locus YDR318W, strain mcm21, stronger effect = lower value 0.986 | locus YDR334W, strain swr1, stronger effect = lower value 0.978 | locus YDR335W, strain msn5, stronger effect = lower value 1.01 | locus YDR388W, stronger effect = lower value 0.977 | locus YDR392W, strain spt3, stronger effect = lower value 0.974 | locus YDR502C, strain sam2, stronger effect = lower value 0.983 | locus YEL003W, strain gim4, stronger effect = lower value 0.998 | locus YEL037C, strain rad23, stronger effect = lower value 0.987 | locus YEL061C, strain CIN8 (second series), stronger effect = lower value 0.989 | locus YEL061C, strain CIN8, stronger effect = lower value 0.998 | locus YER015W, strain faa2, stronger effect = lower value 0.989 | locus YER016W, strain bim1, stronger effect = lower value 0.991 | locus YER110C, stronger effect = lower value 0.979 | locus YER111C, strain swi4, stronger effect = lower value 0.98 | locus YER155C, strain BEM2 (second series), stronger effect = lower value 0.994 | locus YER155C, strain BEM2, stronger effect = lower value 0.99 | locus YER167W, strain BCK2, stronger effect = lower value 1.04 | locus YFR010W, strain ubp6, stronger effect = lower value 1 | locus YGL078C, strain dbp3, stronger effect = lower value 0.981 | locus YGL086W, strain mad1, stronger effect = lower value 1.02 | locus YGL167C, strain pmr1, stronger effect = lower value 0.998 | locus YGL173C, strain kem1, stronger effect = lower value 0.994 | locus YGL227W, strain vid30, stronger effect = lower value 0.991 | locus YGL240W, strain doc1, stronger effect = lower value 1.01 | locus YGL248W, strain PDE1, stronger effect = lower value 1.02 | locus YGL253W, strain hxk2, stronger effect = lower value 0.999 | locus YGR078C, strain PAC10, stronger effect = lower value 0.991 | locus YGR135W, strain pre9, stronger effect = lower value 0.98 | locus YGR252W, strain gcn5, stronger effect = lower value 1.09 | locus YHR013C, strain ard1, stronger effect = lower value 0.972 | locus YHR027C, strain rpn1, stronger effect = lower value 0.991 | locus YHR030C, strain SLT2, stronger effect = lower value 0.99 | locus YHR079C, strain IRE1 (second series), stronger effect = lower value 0.99 | locus YHR079C, strain IRE1, stronger effect = lower value 0.983 | locus YHR094C, strain hxt1, stronger effect = lower value 0.982 | locus YHR129C, strain ARP1, stronger effect = lower value 1 | locus YHR142W, strain chs7, stronger effect = lower value 0.98 | locus YHR200W, strain rpn10, stronger effect = lower value 0.995 | locus YIL066C, strain RNR3, stronger effect = lower value 1.02 | locus YIL073C, strain SPO22, stronger effect = lower value 0.932 | locus YIL125W, strain kgd1, stronger effect = lower value 0.985 | locus YIR030C, strain dcg1, stronger effect = lower value 0.997 | locus YJL092W, strain hpr5, stronger effect = lower value 1.02 | locus YJL095W, strain BCK1 (second series), stronger effect = lower value 0.989 | locus YJL095W, strain BCK1, stronger effect = lower value 0.99 and 0.98 | locus YJL115W, strain asf1, stronger effect = lower value 0.986 | locus YJL129C, strain trk1, stronger effect = lower value 0.972 | locus YJL134W, strain LCB3, stronger effect = lower value 0.986 | locus YJL154C, strain vps35, stronger effect = lower value 0.995 | locus YJL164C, strain tpk1, stronger effect = lower value 0.998 | locus YJL166W, strain qcr8, stronger effect = lower value 0.997 | locus YJL168C, strain set2, stronger effect = lower value 0.989 | locus YJL187C, strain SWE1 (second series), stronger effect = lower value 0.989 | locus YJL187C, strain SWE1, stronger effect = lower value 0.999 | locus YJR043C, strain POL32, stronger effect = lower value 1.08 | locus YJR066W, strain TOR1, stronger effect = lower value 0.9
